This is a sample that favours compounds with a hit; in the whole collection about 3.6% have one here.
TGFb inhibitor – inhibitors of TGF-b signaling | Potency, µM (top dose mostly 46.1 µM), usual class: inhibitors | HepG2 CAGA-GFP TGF-b/SMAD3 reporter, GFP fluorescence, 18 h; TGF-beta stimulated, 500 pg/mL final | hit rate 1.2% among 410,000; also: nearly all actives have a fitted effect of over 65% in size
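GFP signal (ex488/em500-530) from TGF-beta-stimulated HEPG2 CAGA-GFP cells, 500 pg/mL final, 18 h at 37 degrees C in DMEM plus 1% FBS, normalized to unstimulated and DMSO-stimulated controls.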
Nrf2 block – blocks Nrf2 signaling; A549 ARE-Fluc reporter, luciferase luminescence, 18-24 h; Potency, µM (top dose mostly 46 µM), most hits filed as inhibitors; hit rate 2.1% among 360,000; also: nearly all actives have a fitted effect of over 60% in size
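Reporter: ARE-Fluc in A549. Exposure: 18-24 h, 37 °C, 5% CO2, 5% FBS OPTI-MEM. Readouts: fluorescent cytotoxicity (CellTiter-Fluor), then luminescent Nrf2 signal after BugLite.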
Nrf2 ARE act – activators of Nrf2 (ARE) signaling. Potency, µM (series often up to 46.1 µM), hits mostly activators. AREc32 ARE-luciferase reporter (MCF7-derived line), luminescence, 24 h. AID 624171. hit rate 0.31% among 410,000; also: nearly all actives have a fitted effect of over 65% in size
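Nrf2 activation is followed as ARE-luciferase induction in the AREc32 line after one day of compound treatment; luminescence is read with Steady-Glo.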
A549 tox-1 – A549 cytotoxicity, counter-screen for Nrf2 inhibitors; Potency, µM (highest dose often 46 µM), hits mostly inhibitors; hit rate 0.16% among 390,000; AID 504648; A549 ARE-Fluc cells, CellTiter-Fluor viability, 18-24 h
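A549 ARE_Fluc cells in 5% FBS OPTI-MEM were exposed to compounds in concentration-response for 18-24 h at 37 deg C. Viability was read by CellTiter-Fluor fluorescence (Ex 405/Em 525) after 30 min, before the luciferase read.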
HepG2 viability – HepG2 cytotoxicity, counter-screen for TGF-b inhibitors | HepG2 CAGA-GFP viability, ATP luminescence, 18 h | hit rate 0.76% among 410,000 | AID 588856 | Potency, µM (highest dose often 46.1 µM), actives largely listed as cytotoxic
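CellTiter-Glo luminescence gave cytotoxicity after 18 hours at 37 degrees C. The cells were HepG2 CAGA-GFP in 1% FBS DMEM, stimulated with 500 pg/mL TGF-beta after compound addition. %Activity was normalised to no-cell wells (complete cell-killing) and DMSO (no toxicity), and curves were fitted and classified.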
FLuc enzyme inh – firefly luciferase inhibition, Nrf2 hit validation. purified firefly luciferase, luminescence inhibition. Potency, µM (highest dose often 57.5 µM), hits mostly inhibitors. hit rate 4% among 1,400. shares compounds with Nrf2 block. AID 720522; also: nearly all actives have a fitted effect of over 65% in size
Target sequence (P08659 whole entry, looked up): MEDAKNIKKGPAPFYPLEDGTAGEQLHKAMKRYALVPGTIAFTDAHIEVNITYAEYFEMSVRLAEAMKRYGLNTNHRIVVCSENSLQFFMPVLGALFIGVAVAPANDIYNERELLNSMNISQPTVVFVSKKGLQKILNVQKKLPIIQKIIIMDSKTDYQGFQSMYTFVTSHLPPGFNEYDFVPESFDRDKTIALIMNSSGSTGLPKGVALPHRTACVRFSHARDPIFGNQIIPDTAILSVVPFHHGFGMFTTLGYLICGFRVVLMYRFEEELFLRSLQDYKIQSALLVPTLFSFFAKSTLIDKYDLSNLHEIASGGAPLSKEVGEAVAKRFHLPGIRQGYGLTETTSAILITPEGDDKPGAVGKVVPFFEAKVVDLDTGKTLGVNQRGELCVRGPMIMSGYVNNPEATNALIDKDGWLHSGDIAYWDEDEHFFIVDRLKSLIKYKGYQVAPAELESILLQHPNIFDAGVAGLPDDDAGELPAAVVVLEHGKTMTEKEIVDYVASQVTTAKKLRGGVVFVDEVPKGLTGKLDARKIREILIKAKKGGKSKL
A549 tox-2 – toxic to A549 ARE-Fluc cells in Nrf2 counterscreen; shares compounds with Nrf2 block; A549 ARE-Fluc cells, cytotoxicity counterscreen; Potency, µM (titrated, usually from 46.1 µM), hits mostly inhibitors; hit rate 2% among 1,400; AID 720523;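 also: cells exposed to compounds for 18 to 24 hours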
Nrf2 ARE inh – reduces Nrf2 ARE reporter signal in A549 cells; shares compounds with Nrf2 block; A549 ARE-firefly luciferase reporter, luminescence; Potency, µM (highest dose often 46.1 µM), actives largely listed as inhibitors; hit rate 74% among 1,400; AID 720524; also: nearly all actives have a fitted effect of over 65% in size
Numbers stand for hits; - = inactive; ? = inconclusive; . = not tested or not shown; [ ] = another dose, or the depositor's remark. Calls follow the shape of the dose curve; as a rule, active = well fitted curve in the direction sought with a large enough effect; inconclusive = small, poorly fitted or top-dose-only effect, or another doubt; inactive = no such curve, though single readings can be large; an effect the other way counts as inactive or inconclusive.

SMILES	TGFb inhibitor	Nrf2 block	Nrf2 ARE act	A549 tox-1	HepG2 viability	FLuc enzyme inh	A549 tox-2	Nrf2 ARE inh
Cc1cc(C(=O)CN2C(=O)c3ccccc3S2(=O)=O)c(C)n1C(C)C	-	2.9µM	-	-	-	6.7µM	-	8.2µM
Cn1c(=O)n(-c2ccc(C(C)(C)C#N)cc2)c2c3cc(-c4cnc5ccccc5c4)ccc3ncc21	?	.	.	.	-	-	?	0.92µM
Cc1ccc(C)c(NC(=S)NC(NC(=O)N(C)C)C(Cl)(Cl)Cl)c1 (centres undefined)	-	?	-	-	-	.	.	.
COc1ccc2[nH]c3c(=O)n(CCCCC(=O)NCCN4CCCC4)c(=S)[nH]c3c2c1	-	-	-	-[1.84 µM]	-	.	.	.
CC1(C)COCN1S(=O)(=O)c1ccc(C(=O)Nc2nnc(-c3ccc(Cl)s3)o2)cc1	-	6.3µM	-	?	-	-	?	5.2µM
COc1ccc(N2CCN(c3ncnc4onc(C)c34)CC2)cc1	-	9.2µM	-	-	-	-	-	7.3µM
COc1ccc(OCCSc2nnc(-c3ccccc3)n2N)cc1	-	-	-	-	-	.	.	.
Cc1cc(=O)[nH]c(N/N=C/c2cc(C)n(CC(F)(F)F)c2C)n1	?	4.1µM	-	-	-	-	-	1.5µM
COc1ccc(Cl)cc1NC(=S)NCCC(c1ccccc1)c1ccccc1	?	-	-	-	-	.	.	.
COc1ccc(OC)c(Nc2nc(-c3sc(NC(=O)C(C)(C)C)nc3C)cs2)c1	-	8.2µM	-	-	-	-	-	?
CC1(C)N=C(N)N=C(N)N1CCCCc1ccccc1	-	0.82µM	-	-	-	-	-	1.2µM
Cc1ccc(CN2C(=O)N/C(=C\c3cccn3-c3cccc(C(=O)O)c3)C2=O)cc1	-	2.6µM	-	?	-	-	-	-
Cc1cnc(C(=O)NCCc2ccc(C(F)(F)F)cc2)cn1	-	-	-	-	-	.	.	.
CN1CCN(CC(=O)Nc2sc3c(c2C(=O)Nc2ccccc2)CCCC3)CC1	-	-	-	-	-	.	.	.
CCN1CCN(C(=S)c2ccc(Cl)c(Cl)c2)CC1	-	-	-	?	-	.	.	.
CN(Cc1ccccc1)c1ncnc2[nH]ncc12	-	-	-	-	-	.	.	.
O=C(CSc1nc(-c2ccc(F)cc2)[nH]c1-c1ccc(F)cc1)Nc1ccc2c(c1)OCCO2	7.9µM	?	-	?	-	.	.	.
CCN1/C(=C\c2ccc3cc(C)ccc3[n+]2CC)Sc2cc(C)c(C)cc21	-	8.2µM	-	?	-	-	?	1.8µM
CCOC(=O)c1cccc(NC(=O)c2cc3cc4ccc(C)cc4nc3s2)c1	-	?	-	-	-	.	.	.
CC(=O)Oc1ccc(OC(C)=O)c(SCCCCCN2CCOCC2)c1	16µM	-	-	-	-	.	.	.
COc1ccc2[nH]c3c(c2c1)CCN1C(=O)C(CC(=O)NCc2cccc(C(F)(F)F)c2)C[C@H](C(=O)N2CCCCC2)[C@@]31CCc1ccccc1 (some centres undefined)	?	6.5µM	-	-	-	-	-	21µM
Cc1noc(C)c1C(=O)Nc1nc(-c2cc(F)ccc2F)cs1	-	?	?	-	-	.	.	.
Cc1sc2ncnc(NCCc3ccc(S(N)(=O)=O)cc3)c2c1C	-	2.3µM	-	-	-	-	-	6.5µM
N=c1ccn(Cc2ccc(Cl)cc2)cc1	?	.	-	?	-	.	.	.
O=C(/C=C/Nc1ccc(F)c(Cl)c1)c1ccccc1	-	?	11µM	-	-	.	.	.
SMILES	TGFb inhibitor	Nrf2 block	Nrf2 ARE act	A549 tox-1	HepG2 viability	FLuc enzyme inh	A549 tox-2	Nrf2 ARE inh
C[n+]1c(/C=C/c2ccc(F)cc2)ccc2ccccc21	?	.	.	.	-	?	-	8.2µM
CC[C@H](C)[C@@H](C(=O)NCCCCCCCCCCC(=O)N1CCN(C(=O)OC(C)(C)C)CC1)n1cc(CCCCCNC(=O)OC(C)(C)C)nn1	?	5.8µM	-	-	-	-	-	7.3µM
Cn1c(CS/C(N)=N/N=C/c2ccccc2)c(Br)c(=O)n1-c1ccccc1	-	-	-	-	-	.	.	.
Cc1cc(=O)oc2cc(Oc3ccc([N+](=O)[O-])cc3C(F)(F)F)ccc12	-	-	-	-	-	.	.	.
O=C(CCCc1nc(-c2ccc(Cl)cc2)no1)NC1CCCCC1	-	3.7µM	-	-	-	-	-	.
CCN(CC)S(=O)(=O)c1ccc(C)c(NC(=S)N2CCN(Cc3ccc4c(c3)OCO4)CC2)c1	-	6.5µM	-	-	-	-	-	10µM
CCn1c(C)cc(C(=O)CN2C(=O)c3ccccc3S2(=O)=O)c1C	-	3.7µM	-	-	-	8.5µM	-	.
CC(C)C[C@H](N)c1cn([C@@H](CCCCN)C(=O)N2CCNCC2)nn1	?	1µM	-	?	-	-	-	?
COc1ccc(N/C=C/C(=O)c2ccccc2)cc1	-	?	-	-	-	.	.	.
CNC(=O)c1cnc2sc(N3CCCCCC3)nn2c1=O	-	?	-	-	-	.	.	.
CN1CCCC1=Nc1c2c(nc3ccccc13)N(C)CC2	-	-	-	-	-	.	.	.
Oc1ccc(C(c2nnnn2C2CCCCC2)N2CCOCC2)cc1 (centres undefined)	-	-	-	-	-	.	.	.
Cc1cccc(C)c1NC(=O)CN1CCN(C/C=C/c2ccccc2)CC1	-	.	-	.	-	.	.	.

Screens from PubChem.
